Laboratory results as given in PubChem BioAssay (NCI).
About 83,000 compounds went through this panel and 20% of them were active in at least one assay; those are over-represented in the sample as a whole.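 Percent growth is the endpoint: 0 to 100 indicates growth inhibition (40 means 60% inhibition), 0 means no net growth, and negative values indicate cell death.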 Active and inactive are the calls of the source. How the source made its calls: active means growth percent below 10; inactive means the rest.

Legend:
Assay in all cases: NCI-60 one-dose screen, 48 h (100 = growth as untreated, 0 = no growth, -100 = all killed)
NCI-H23 lung = tested on: NCI-H23 lung
NCI-H226 lung = tested on: NCI-H226 lung
NCI-H322M lung = tested on: NCI-H322M lung
HOP-62 NSCLC = tested on: HOP-62 NSCLC
NCI-H460 lung = tested on: NCI-H460 lung
HOP-92 NSCLC = tested on: HOP-92 NSCLC
NCI-H522 lung = tested on: NCI-H522 lung
A549/ATCC NSCLC = tested on: A549/ATCC NSCLC
786-0 renal = tested on: 786-0 renal
COLO 205 colon = tested on: COLO 205 colon
DU-145 prostate = tested on: DU-145 prostate
K-562 leukemia = conditions: 10 µM unless noted
MALME-3M melanoma = tested on: MALME-3M melanoma
MDA-MB-231 breast = tested on: MDA-MB-231 breast
RXF 393 renal = tested on: RXF 393 renal
SF-268 CNS = tested on: SF-268 CNS
SF-295 CNS = tested on: SF-295 CNS
SF-539 CNS = tested on: SF-539 CNS
UACC-257 melanoma = tested on: UACC-257 melanoma
M14 melanoma = tested on: M14 melanoma

Measured: growth

CN1CCc2c(sc3ncnc(N/N=C/c4cccc(Cl)c4Cl)c23)C1
active: NCI-H23 lung; 10 µM unless noted -6.68% | HOP-62 NSCLC; 10 µM unless noted -38.2% | NCI-H460 lung; 10 µM unless noted -71.1% | A549/ATCC NSCLC; 10 µM unless noted -70.1% | 786-0 renal; 10 µM unless noted -16.1% | COLO 205 colon; 10 µM unless noted -80.3% | DU-145 prostate; 10 µM unless noted -5.42% | K-562 leukemia -7.35% | MDA-MB-231 breast; 10 µM unless noted -43.4% | SF-295 CNS; 10 µM unless noted -72.5% | SF-539 CNS; 10 µM unless noted -91.8%
inactive: NCI-H226 lung; 10 µM unless noted 134% | NCI-H322M lung; 10 µM unless noted 77.3% | HOP-92 NSCLC; 10 µM unless noted 58.4% | NCI-H522 lung; 10 µM unless noted 68.8% | MALME-3M melanoma; 10 µM unless noted 87.5% | RXF 393 renal; 10 µM unless noted 27.3% | SF-268 CNS; 10 µM unless noted 43.1% | UACC-257 melanoma; 10 µM unless noted 76.5% | M14 melanoma; 10 µM unless noted 64.5%

CN(C)C(=O)c1cc(-c2ccc3ncnc(N4CCc5cc(F)c(Cl)cc54)c3c2)cnc1N
active: NCI-H23 lung; 10 µM unless noted -18.1% | NCI-H226 lung; 10 µM unless noted -25.4% | NCI-H322M lung; 10 µM unless noted -64.2% | HOP-62 NSCLC; 10 µM unless noted -32.6% | NCI-H460 lung; 10 µM unless noted 3.44% | HOP-92 NSCLC; 10 µM unless noted -45.7% | NCI-H522 lung; 10 µM unless noted -13.4% | A549/ATCC NSCLC; 10 µM unless noted -66.9% | 786-0 renal; 10 µM unless noted -82.2% | COLO 205 colon; 10 µM unless noted -76.5% | K-562 leukemia -21.7% | MALME-3M melanoma; 10 µM unless noted -57.7% | MDA-MB-231 breast; 10 µM unless noted -49.2% | RXF 393 renal; 10 µM unless noted -73.7% | SF-295 CNS; 10 µM unless noted -73.1% | SF-539 CNS; 10 µM unless noted -73.2% | UACC-257 melanoma; 10 µM unless noted 4.11% | M14 melanoma; 10 µM unless noted -36.7%
inactive: DU-145 prostate; 10 µM unless noted 23% | SF-268 CNS; 10 µM unless noted 24.2%

CC/C(=C(\c1ccc(O)cc1)c1ccc(OCCN(C)C(=O)CCOCCNC(=O)c2ccc3c(c2)CN([C@@H]2CCC(=O)NC2=O)C3=O)cc1)c1ccccc1
inactive: NCI-H23 lung; 1 µM 105% | NCI-H23 lung; 10 µM 97.2% | NCI-H226 lung; 1 µM 87.2% | NCI-H226 lung; 10 µM 66.3% | NCI-H322M lung; 1 µM 101% | NCI-H322M lung; 10 µM 88.1% | HOP-62 NSCLC; 1 µM 95.1% | HOP-62 NSCLC; 10 µM 94.4% | NCI-H460 lung; 1 µM 115% | NCI-H460 lung; 10 µM 114% | HOP-92 NSCLC; 1 µM 37.9% | HOP-92 NSCLC; 10 µM 43.7% | NCI-H522 lung; 1 µM 92.6% | NCI-H522 lung; 10 µM 95.3% | A549/ATCC NSCLC; 1 µM 85% | A549/ATCC NSCLC; 10 µM 82.2% | 786-0 renal; 1 µM 96.6% | 786-0 renal; 10 µM 93.4% | COLO 205 colon; 1 µM 95.4% | COLO 205 colon; 10 µM 94.5% | DU-145 prostate; 1 µM 105% | DU-145 prostate; 10 µM 109% | MALME-3M melanoma; 1 µM 78.4% | MALME-3M melanoma; 10 µM 52.5% | MDA-MB-231 breast; 1 µM 33.7% | MDA-MB-231 breast; 10 µM 21.8% | RXF 393 renal; 1 µM 102% | RXF 393 renal; 10 µM 90% | SF-268 CNS; 1 µM 89.3% | SF-268 CNS; 10 µM 100% | SF-295 CNS; 1 µM 96.2% | SF-295 CNS; 10 µM 93.2% | SF-539 CNS; 1 µM 94.6% | SF-539 CNS; 10 µM 88.9% | UACC-257 melanoma; 1 µM 101% | UACC-257 melanoma; 10 µM 88.3% | M14 melanoma; 1 µM 90.5% | M14 melanoma; 10 µM 92.8%

COc1ccc2c(c1)C(Sc1ccc(Cl)cc1)c1c(nc(N)c(C#N)c1N)O2 (stereo not drawn)
inactive: NCI-H23 lung; 10 µM unless noted 74.6% | NCI-H226 lung; 10 µM unless noted 64.9% | NCI-H322M lung; 10 µM unless noted 86.4% | HOP-62 NSCLC; 10 µM unless noted 61.8% | NCI-H460 lung; 10 µM unless noted 63.2% | HOP-92 NSCLC; 10 µM unless noted 76.7% | NCI-H522 lung; 10 µM unless noted 54.5% | A549/ATCC NSCLC; 10 µM unless noted 53.7% | 786-0 renal; 10 µM unless noted 61.8% | COLO 205 colon; 10 µM unless noted 87.2% | DU-145 prostate; 10 µM unless noted 86% | K-562 leukemia 47.6% | MALME-3M melanoma; 10 µM unless noted 82.2% | MDA-MB-231 breast; 10 µM unless noted 56.4% | RXF 393 renal; 10 µM unless noted 56.4% | SF-268 CNS; 10 µM unless noted 46% | SF-295 CNS; 10 µM unless noted 55.7% | SF-539 CNS; 10 µM unless noted 61.8% | UACC-257 melanoma; 10 µM unless noted 104% | M14 melanoma; 10 µM unless noted 66.4%

COc1ccc(-c2nc3ccccc3n2CC(=O)N=Nc2c(O)[nH]c3ccc(Br)cc23)cc1
inactive: NCI-H23 lung; 10 µM unless noted 78.8% | NCI-H226 lung; 10 µM unless noted 100% | NCI-H322M lung; 10 µM unless noted 103% | HOP-62 NSCLC; 10 µM unless noted 69.8% | NCI-H460 lung; 10 µM unless noted 80.6% | HOP-92 NSCLC; 10 µM unless noted 79.8% | NCI-H522 lung; 10 µM unless noted 67.4% | A549/ATCC NSCLC; 10 µM unless noted 98.2% | 786-0 renal; 10 µM unless noted 97.3% | COLO 205 colon; 10 µM unless noted 83% | DU-145 prostate; 10 µM unless noted 33.7% | K-562 leukemia 35.3% | MALME-3M melanoma; 10 µM unless noted 79.3% | MDA-MB-231 breast; 10 µM unless noted 57.5% | RXF 393 renal; 10 µM unless noted 64.3% | SF-268 CNS; 10 µM unless noted 96% | SF-295 CNS; 10 µM unless noted 81.1% | SF-539 CNS; 10 µM unless noted 87.9% | UACC-257 melanoma; 10 µM unless noted 120% | M14 melanoma; 10 µM unless noted 77.4%

COc1ccc2c(c1)c(-c1cc(N)n3nc(-c4c[nH]c5ccccc45)cc3n1)cn2C
active: NCI-H23 lung; 10 µM unless noted -69.9% | NCI-H226 lung; 10 µM unless noted -33.1% | NCI-H322M lung; 10 µM unless noted -53.5% | HOP-62 NSCLC; 10 µM unless noted -71.5% | NCI-H460 lung; 10 µM unless noted -69.7% | HOP-92 NSCLC; 10 µM unless noted -66.7% | NCI-H522 lung; 10 µM unless noted -70.4% | A549/ATCC NSCLC; 10 µM unless noted -88.1% | 786-0 renal; 10 µM unless noted -84.5% | COLO 205 colon; 10 µM unless noted -83.9% | DU-145 prostate; 10 µM unless noted -46.6% | K-562 leukemia 1.75% | MALME-3M melanoma; 10 µM unless noted -89.9% | MDA-MB-231 breast; 10 µM unless noted -75.7% | RXF 393 renal; 10 µM unless noted -79% | SF-268 CNS; 10 µM unless noted -41.1% | SF-295 CNS; 10 µM unless noted -76.9% | SF-539 CNS; 10 µM unless noted -97.1% | UACC-257 melanoma; 10 µM unless noted -89.6% | M14 melanoma; 10 µM unless noted -71.2%
